Assay outcomes (PubChem BioAssay)
Only some compounds are listed: those with a hit (about 2.3% of all), similar ones and a draw of the others.
IDE act = activators of human insulin-degrading enzyme in cells. activation, % at 5.96 µM. P14735. 340,000 compounds, 0.073% hits. HEK cells, FAbeta-B cleavage, fluorescence polarization; 0% vehicle, 100% cell-free pure enzyme wells;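 active = activation above the mean of all tested compounds plus 3 SD, set per screening campaign, cut at about 17% in these data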
TPT1 inh = C. albicans TPT1 enzyme inhibition | recombinant caTPT1, FP RNA substrate dephosphorylation | inhibition, % at 5 µM | 300,000 compounds, 0.81% hits;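 active = inhibition above the mean of all tested compounds plus 3 SD, set per screening campaign, cut at about 24% in these data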
IDE inh = inhibitors of human insulin-degrading enzyme in cells | P14735 | HEK cells, FAbetaB cleavage, fluorescence polarization | inhibition, % at 5.59 µM | 320,000 compounds, 0.41% hits | AID 434962;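 active = percent inhibition above the average of all tested compounds plus 3 SD, set per screening campaign, cut at about 16% in these data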;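 also: IDE supplied by intact live HEK cells; FP after avidin binding of uncleaved biotin substrate so inhibition keeps polarization high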
Rpn11 block = inhibitors of human proteasome Rpn11. O00487. 360,000 compounds, 0.59% hits. human 26S proteasome, Ub4-pepOG fluorescence polarization; 20S core pre-blocked with epoxomicin. inhibition, % at 20 µM;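 active = inhibition at 20 µM, scaled to each plate's controls, above about 33%, limit read from the data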
Calb FLC = C. albicans growth modulation with fluconazole | C. albicans CaCi-2 (fluconazole-resistant clinical isolate) + fluconazole, Alamar Blue growth, 48 h | growth inhibition, % (no concentration beside the values) | 300,000 compounds, 0.57% hits;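 active = growth inhibition above about 58% in most replicates, limit read from the data, passing the limit was not always enough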;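 also: all wells also contain fluconazole at 8 µg/ml as a sub-toxic cotreatment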
Rin1 Abl inh = blocks binding of human Rin1 to Abl; P00519+Q13671; TR-FRET Rin1/Abl binding, biochemical; inhibition, % at 7.35 µM; 360,000 compounds, 0.4% hits; in the data active = inhibition above about 5%, passing the limit was not always enough
Rpn11 inh conf = Rpn11 inhibition confirmation, single concentration | purified human 26S proteasome, Ub4-pepOG fluorescence polarization; proteasome pretreated with epoxomicin | 1,900 compounds, 29% hits | inhibition, % at 20 µM | AID 602318 | shares compounds with Rpn11 block
MMP-2 counter = MMP-2 (human) inhibition counter-screen | shares compounds with Rpn11 block | recombinant MMP-2, FRET peptide cleavage fluorescence | inhibition, % at 20 µM | 1,900 compounds, 4% hits | AID 602330;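 also: human MMP-2 activated beforehand with APMA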
Thrombin inh = thrombin (bovine) inhibition counter-screen; shares compounds with Rpn11 block; bovine thrombin cleavage of Ub4-pepOG, fluorescence polarization; inhibition, % at 20 µM; 1,900 compounds, 13% hits; AID 602333;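 active = mean inhibition at least 40% at 20 µM, or signal 3 deviations below plate average, so some actives read negative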
Target sequence (P00735 whole entry, looked up): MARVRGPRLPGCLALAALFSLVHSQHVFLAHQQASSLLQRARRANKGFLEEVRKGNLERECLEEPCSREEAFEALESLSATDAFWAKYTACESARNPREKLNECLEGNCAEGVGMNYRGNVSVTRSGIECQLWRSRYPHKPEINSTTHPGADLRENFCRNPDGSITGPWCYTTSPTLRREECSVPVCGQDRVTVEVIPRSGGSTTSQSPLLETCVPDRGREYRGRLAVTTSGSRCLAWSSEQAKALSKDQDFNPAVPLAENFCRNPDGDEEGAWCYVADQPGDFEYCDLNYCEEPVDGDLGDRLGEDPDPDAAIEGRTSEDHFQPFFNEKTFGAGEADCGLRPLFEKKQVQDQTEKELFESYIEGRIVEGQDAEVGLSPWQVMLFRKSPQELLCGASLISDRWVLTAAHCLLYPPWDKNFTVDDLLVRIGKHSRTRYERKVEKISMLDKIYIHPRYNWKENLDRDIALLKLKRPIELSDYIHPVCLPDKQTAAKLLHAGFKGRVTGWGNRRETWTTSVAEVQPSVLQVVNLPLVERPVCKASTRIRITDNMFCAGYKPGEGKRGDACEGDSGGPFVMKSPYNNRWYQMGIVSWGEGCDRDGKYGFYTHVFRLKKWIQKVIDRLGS
Each line names hits and unclear results; the compound was inactive in the other large screens (follow-up assays come after a bar, where shown). Rule as the data show it, unless noted: active = inhibition above about 40%; inactive = the rest.

COc1cccc(-c2csc3nnc(SCC(=O)c4ccc(NC(C)=O)cc4)n23)c1	Rpn11 block 40 | Rpn11 inh conf inactive | MMP-2 counter inactive | Thrombin inh inactive
Cc1nc2ccccc2c2oc(C(=O)N3CCC(N4CCCCC4)CC3)cc12	Rpn11 block 58 (no result: Calb FLC) | Rpn11 inh conf inactive | MMP-2 counter inactive | Thrombin inh inactive
Cc1ccc2nc(C)cc(Nc3ccc([N+](=O)[O-])cc3)c2c1	Rpn11 block 45 (no result: IDE act) | Rpn11 inh conf inactive | MMP-2 counter inactive | Thrombin inh inactive
COc1ccccc1-c1cc(C(=O)Nc2cc(C)nn2-c2ccccc2)no1	Rpn11 block 59 | Rpn11 inh conf 65 | MMP-2 counter inactive | Thrombin inh inactive
N/C(=N\OC(=O)CN1C(=O)c2ccccc2C1=O)c1ccc(Br)cc1	none
CCc1ccccc1NC(=O)CN1CCN(C(=O)C2CCN(C(=O)/C=C/c3ccccc3)CC2)CC1	none (no result: TPT1 inh, Calb FLC)
C=CCn1c(=NC(=O)c2sc3ccccc3c2Cl)sc2cc(S(N)(=O)=O)ccc21	Rpn11 block 49 | Rpn11 inh conf 49 | MMP-2 counter inactive | Thrombin inh inactive
Brc1ccc(C2=Nn3c(nnc3-c3cccnc3)SC2)s1	Rpn11 block 67 | Rpn11 inh conf inactive | MMP-2 counter inactive | Thrombin inh inactive
N#C/C(=C\c1cn(CCOc2ccccc2)c2ccccc12)C(=O)NCc1ccco1	Rpn11 block 36 | Rpn11 inh conf inactive | MMP-2 counter inactive | Thrombin inh inactive
O=C(OCC(=O)N1CCC(Cc2ccccc2)CC1)c1ccccc1O	none (no result: TPT1 inh, Calb FLC)
CCn1c2ccccc2c2cc(/C=N/NC(=O)c3cccc(C)c3)ccc21	Rpn11 block 147 | Rpn11 inh conf inactive | MMP-2 counter inactive | Thrombin inh inactive
Cc1cc(N(C)C)ccc1N=Nc1ccc(N)cc1	Rpn11 block 48 | Rpn11 inh conf inactive | MMP-2 counter inactive | Thrombin inh inactive
CC(=O)N(c1ccc2oc(=O)sc2c1)S(=O)(=O)c1cccc2cccnc12	Rpn11 block 85 | Rpn11 inh conf inactive | MMP-2 counter inactive | Thrombin inh inactive
CC(C)CNC(=O)COC(=O)c1c2c(nc3ccccc13)/C(=C\c1cccs1)CC2	none (no result: TPT1 inh, IDE inh, Calb FLC)
CC(=O)NCCC(=O)Nc1ccc(F)cc1C	Rpn11 block 114 | Rpn11 inh conf inactive | MMP-2 counter inactive | Thrombin inh inactive
C[C@H]1CN([C@@H](C)CO)C(=O)CCCn2cc(nn2)CO[C@@H]1CN(C)C(=O)Nc1cccc(Oc2ccccn2)c1	none (no result: IDE act, TPT1 inh, IDE inh, Calb FLC)
O=C(Cc1cccs1)N(Cc1cccs1)C1(C(=O)NC2CCCC2)CCCCC1	Rpn11 block 136 | Rpn11 inh conf inactive | MMP-2 counter inactive | Thrombin inh inactive
CN(CCC#N)C(=O)COC(=O)c1c2c(nc3ccccc13)/C(=C/c1ccco1)CC2	Rpn11 block 71 | Rpn11 inh conf 45 | MMP-2 counter inactive | Thrombin inh inactive
CCCCCCCCCC(=O)N[C@@H]1c2cc(OC)c(OC)cc2C[C@H]1O	none (no result: TPT1 inh, IDE inh, Calb FLC)
CCc1ccc(OCC(=O)Nc2ccc(-c3nc4ccccc4o3)c(O)c2)cc1	Rpn11 block 128 | Rpn11 inh conf inactive | MMP-2 counter inactive | Thrombin inh inactive
COc1ccc(C(=O)/C(C#N)=N/Nc2ccc([N+](=O)[O-])cc2)cc1	Rpn11 block 34 | Rpn11 inh conf inactive | MMP-2 counter inactive | Thrombin inh inactive
Cc1ccc2[nH]c(O)c(N=Nc3ccccc3C)c2c1	Rpn11 block 54 | Rpn11 inh conf 64 | MMP-2 counter inactive | Thrombin inh inactive
COc1cc(CNC2CCCCCC2)cc(OC)c1OC	none
CC(=O)C1=C(C)NC(SCC(=O)c2ccc(Cl)c(Cl)c2)=C(C#N)C1c1ccco1 (stereo not drawn)	Rpn11 block 41 | Rpn11 inh conf inactive | MMP-2 counter 45 | Thrombin inh inactive
